The values below come from PubChem BioAssay (Tox21).

Values joined by “and” are separate entries in the source; they are usually repeats but may differ in a detail not shown here. Equal values may be shown once. Inconclusive results are not listed. More than one record can exist for a structure, and the calls need not agree. Active and inactive are the calls of the source. Unless noted, calls come from the whole dose curve; as a rule, active = well fitted curve in the direction sought with a large enough effect in the repeat runs; inconclusive = weak or mixed curves; inactive = no such curve, though single readings can be large; an effect the other way counts as inactive or inconclusive.

The target in experiment [1] is Thyrotropin-releasing hormone receptor (Homo sapiens) (UniProt P34981). The experiment is described as follows: qHTS assay to identify small molecule agonists of the thyrotropin-releasing hormone receptor (TRHR) signaling pathway (AID 1346891; calls by dose curve;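 note: HEK293 cells expressing TRHR with calcium dye readout; series mostly up to about 58 µM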). Put shortly: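 In 1536-format, 1500 TRHR-Hek293 cells per well grew 18 h, took up calcium dye for 2 h at 37 °C, received compound, and were read kinetically; 15-point titrations, triplicates.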
For orientation: In qHTS, concentration-response curves come from the screen itself.

Experiment [2] can be described thus: Human pregnane X receptor (PXR) small molecule agonists, qHTS cell viability counter screen (AID 1346977). Note: nearly all actives have a fitted effect of over 50% in size. Note: potency is the fitted concentration of half-maximal effect. In short, it runs like this:
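Readout is CellTiter-Fluor fluorescence from PXR-Luc HepG2 cells. Plated cells rested 5hr, then were treated with compounds for 24hr at 37C and 5% CO2, with reagent present during the last hour.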

The nature of experiment [3]: Caspase-3/7 induction in HepG2 cells by small molecules, qHTS assay (AID 1346978). Note: nearly all actives have a fitted effect of over 15% in size. Put shortly:
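Caspase-3/7 induction was measured by Caspase-Glo 3/7 luminescence (30 min, room temperature) after a 17 hr compound exposure of wild-type HepG2 cells seeded at 2,000 per well and pre-incubated 5 hr.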

Experiment [4] can be described thus: Caspase-3/7 induction in CHO-K1 cells by small molecules, qHTS cell viability counter screen (AID 1346979). Note: nearly all actives have a fitted effect of over 35% in size. Note: potency is the fitted concentration of half-maximal effect. Put shortly: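 To flag cytotoxic compounds, treated CHO-K1 wild-type cells were given CellTiter-Fluor at 16hr and read fluorescently after 1hr at 37C; the caspase-3/7 luminescence was measured in these same wells.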
Experiment [5] is described as follows: Caspase-3/7 induction in CHO-K1 cells by small molecules, qHTS assay (AID 1346980). Note: nearly all actives have a fitted effect of over 15% in size. In short, it runs like this: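 Luminescent Caspase-Glo 3/7 read (30min, room temperature) quantified apoptosis induction. Cells were wild-type CHO-K1, treated with compound for 17hr at 37 C and 5% CO2.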
Experiment [6] can be described thus: Caspase-3/7 induction in HepG2 cells by small molecules, qHTS cell viability counter screen (AID 1346981). Note: nearly all actives have a fitted effect of over 30% in size. Note: potency is the fitted concentration of half-maximal effect. In short, it runs like this:
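In this quantitative HTS counter screen, compounds delivered in DMSO were left on unmodified HepG2 cells for 16 hr at 37 C. Viability was then determined fluorometrically with CellTiter-Fluor, in parallel with caspase-3/7 induction in the same wells.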

In experiment [7] the target is Nuclear receptor subfamily 1 group I member 2 (Homo sapiens) (UniProt O75469). The experiment is described as follows: Human pregnane X receptor (PXR) small molecule agonists, qHTS assay (AID 1346982). Note: nearly all actives have a fitted effect of over 35% in size. Note: potency is the fitted concentration of half-maximal effect. In short, it runs like this: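 Reporter HepG2 cells expressing PXR-Luc are cultured in charcoal-stripped FBS (5%), treated with compounds for 24 hr at 37 C, and assayed by ONE-Glo luminescence after 30 min at room temperature.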

In experiment [8] the target is Acetylcholinesterase (Homo sapiens) (UniProt P22303). In words: Acetylcholinesterase (AChE) small molecule antagonists: colormetric cell-based qHTS assay (AID 1347395; calls by dose curve; note: nearly all actives have a fitted effect of over 30% in size; note: potency is the fitted concentration of half-maximal effect). Put shortly:
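Neuroblastoma line SH-SY5Y supplied the enzyme; cells were preincubated with compound for 30 min at 37 C and 5% CO2. Acetylthiocholine with DTNB was then added for 90 min at 37 C, and thiocholine was measured by colour.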

The target is the same in experiment [9]. The experiment is described as follows: Acetylcholinesterase (AChE) small molecule antagonists: enzyme-based qHTS assay (AID 1347397; calls by dose curve; note: nearly all actives have a fitted effect of over 55% in size). The conditions noted are these: Potency: AChE enzyme activity inhibition. Put shortly: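 Colorimetric DTNB readout of acetylthiocholine hydrolysis, 10 min at room temperature, after 30 min room-temperature exposure of 50 mU/mL recombinant human enzyme to compound; DMSO vehicle control.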

Experiment [10] has the same target. The experiment is described as follows: Acetylcholinesterase (AChE) small molecule antagonists: fluorescence cell-based qHTS assay (AID 1347398; calls by dose curve; note: nearly all actives have a fitted effect of over 50% in size). The note with it: Potency: AChE activity. In short, it runs like this:
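Cellular AChE activity read as thiocholine from acetylthiocholine hydrolysis, detected by Thiolite Green fluorescence at 490/520 nm after 40 min at room temperature. Compounds were pre-incubated 30 min at 37 C on adherent SH-SY5Y cells.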

The target of experiment [11] is Cytochrome P450 2D6 (Homo sapiens) (UniProt P10635). The experiment is described as follows: Cytochrome P450 Family 2 Subfamily D Member 6 (CYP2D6) small molecule antagonists: luciferase reporter qHTS assay (AID 1671196). Note: nearly all actives have a fitted effect of over 50% in size. Note: potency is the fitted concentration of half-maximal effect. Put shortly: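 Test chemicals meet CYP2D6 plus proluciferin substrate (10 min, RT); NADPH regenerating solution then drives turnover for 1 h. Detection reagent halts the reaction; luminescence measured after 20 min.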

In experiment [12] the target is Cytochrome P450 2C19 (Homo sapiens) (UniProt P33261). The experiment is described as follows: Cytochrome P450 Family 2 Subfamily C Member 19 (CYP2C19) small molecule antagonists: luciferase reporter qHTS assay (AID 1671197). Note: nearly all actives have a fitted effect of over 65% in size. Note: potency is the fitted concentration of half-maximal effect. In short, it runs like this: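 P450-Glo CYP2C19 screening system; proluciferin substrate; DMSO compound stocks; 10 min RT preincubation; NADPH regeneration, 1 h at 37C; luciferin detection reagent, 20 min RT; luminescence as RLU.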

Experiment [13] has as its target Cytochrome P450 2C9 (Homo sapiens) (UniProt P11712). In words: Cytochrome P450 Family 2 Subfamily C Member 9 (CYP2C9) small molecule antagonists: luciferase reporter qHTS assay (AID 1671198). Note: potency is the fitted concentration of half-maximal effect; nearly all actives have a fitted effect of over 50% in size. Put shortly:
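Enzyme-substrate mix preincubated with compound 10 min at room temperature; reaction started with NADPH regeneration solution, 1 h 37C. Luminescent luciferin product read after 20 min detection reagent.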
A general note: In a reporter assay the amount or activity of a reporter protein is the signal.

For experiment [14], the target named is Cytochrome P450 1A2 (Homo sapiens) (UniProt P05177). The experiment is described as follows: Cytochrome P450 Family 1 Subfamily A Member 2 (CYP1A2) small molecule antagonists: luciferase reporter qHTS assay (AID 1671199). Put shortly:
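Steps: enzyme-substrate mix dispensed; test compounds and furafylline control pinned in; 10 min room temperature; NADPH regeneration solution added, 1 h; reaction stopped with luciferin detection reagent; luminescence read after 20 min.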

Experiment [15] deals with Cytochrome P450 3A4 (Homo sapiens) (UniProt P08684). In words: Cytochrome P450 Family 3 Subfamily A Member 4 (CYP3A4) small molecule antagonists: luciferase reporter qHTS assay (AID 1671201). Put shortly:
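Setup: enzyme-substrate mix, compound pin transfer, 10 min RT. Reaction: NADPH regeneration solution, 1 h RT. Readout: detection reagent stops turnover, luminescence measured after 20 min, expressed in relative luminescence units.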

Experiment [16] concerns the target Voltage-gated inwardly rectifying potassium channel KCNH2 (Homo sapiens) (UniProt Q12809). The experiment is described as follows: Human Ether-a-go-go-Related Gene (hERG) channel small molecule antagonists: fluorescence cell-based qHTS assay (AID 1671200). Put shortly:
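Measured: Tl+ flux via fluorescence (480/540 nm) in hERG-expressing U2OS cells after 1 h dye loading at room temperature.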
Background: Block of hERG is tested as a sign of cardiac risk.

Experiment [17] addresses Acetylcholinesterase (Homo sapiens) (UniProt P22303). In words: Acetylcholinesterase (AChE) small molecule antagonists: enzyme-based qHTS assay with human liver microsomes (AID 1347399; calls by dose curve; note: nearly all actives have a fitted effect of over 60% in size). The note with it: Potency: qHTS inhibition. In short, it runs like this:
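Recombinant human AChE (50 mU/mL in the enzyme mix) and human liver microsomes (0.25 mg/mL final) were preincubated with compound and NADPH (0.25 mg/mL final) for 30 min at 37 C. Acetylthiocholine/DTNB was then added; thiocholine was read colorimetrically after 10 min at room temperature.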

Nuclear receptor subfamily 1 group I member 2 (Homo sapiens), sequence (O75469 whole entry, looked up): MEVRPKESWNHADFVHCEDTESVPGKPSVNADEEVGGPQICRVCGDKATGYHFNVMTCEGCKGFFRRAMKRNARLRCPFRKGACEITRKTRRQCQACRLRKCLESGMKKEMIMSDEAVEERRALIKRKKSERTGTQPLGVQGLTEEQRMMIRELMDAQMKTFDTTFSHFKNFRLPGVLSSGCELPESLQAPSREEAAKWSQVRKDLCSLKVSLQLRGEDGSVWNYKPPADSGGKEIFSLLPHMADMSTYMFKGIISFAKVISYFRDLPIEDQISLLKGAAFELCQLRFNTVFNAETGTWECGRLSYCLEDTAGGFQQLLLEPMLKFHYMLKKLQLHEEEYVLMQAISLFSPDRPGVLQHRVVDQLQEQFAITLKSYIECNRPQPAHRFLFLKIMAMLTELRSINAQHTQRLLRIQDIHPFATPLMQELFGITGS
Acetylcholinesterase (Homo sapiens), sequence (P22303 whole entry, looked up): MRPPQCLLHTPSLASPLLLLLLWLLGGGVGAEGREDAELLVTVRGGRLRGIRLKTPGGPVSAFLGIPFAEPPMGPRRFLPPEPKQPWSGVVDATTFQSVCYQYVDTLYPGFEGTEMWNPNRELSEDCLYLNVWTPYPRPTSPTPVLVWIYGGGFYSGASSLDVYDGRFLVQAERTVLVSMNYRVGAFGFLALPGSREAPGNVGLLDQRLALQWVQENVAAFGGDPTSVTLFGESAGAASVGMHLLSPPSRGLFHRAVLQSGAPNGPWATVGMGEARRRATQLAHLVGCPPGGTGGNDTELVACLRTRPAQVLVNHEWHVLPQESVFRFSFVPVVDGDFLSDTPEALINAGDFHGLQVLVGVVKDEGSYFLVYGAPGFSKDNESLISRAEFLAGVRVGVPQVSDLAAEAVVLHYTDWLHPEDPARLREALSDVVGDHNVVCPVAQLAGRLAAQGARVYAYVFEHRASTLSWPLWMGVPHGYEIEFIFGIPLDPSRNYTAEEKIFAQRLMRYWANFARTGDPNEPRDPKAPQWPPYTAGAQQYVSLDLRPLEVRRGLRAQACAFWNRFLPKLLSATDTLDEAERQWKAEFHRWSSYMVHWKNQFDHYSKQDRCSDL
Cytochrome P450 1A2 (Homo sapiens), sequence (P05177 whole entry, looked up): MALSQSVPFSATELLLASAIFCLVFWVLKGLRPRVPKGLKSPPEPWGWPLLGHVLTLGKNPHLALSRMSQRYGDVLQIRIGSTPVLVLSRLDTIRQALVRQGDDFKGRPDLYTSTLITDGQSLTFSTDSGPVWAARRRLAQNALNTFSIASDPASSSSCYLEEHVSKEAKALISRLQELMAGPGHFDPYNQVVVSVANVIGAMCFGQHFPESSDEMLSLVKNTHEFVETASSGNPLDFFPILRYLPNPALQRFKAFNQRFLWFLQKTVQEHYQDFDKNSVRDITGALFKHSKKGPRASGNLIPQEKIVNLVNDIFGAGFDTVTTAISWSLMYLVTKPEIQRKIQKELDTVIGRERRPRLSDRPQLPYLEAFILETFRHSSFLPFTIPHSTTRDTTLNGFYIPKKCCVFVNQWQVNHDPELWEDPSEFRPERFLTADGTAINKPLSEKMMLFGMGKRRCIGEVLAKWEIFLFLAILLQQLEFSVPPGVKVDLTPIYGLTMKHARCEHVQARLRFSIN
Cytochrome P450 3A4 (Homo sapiens), sequence (P08684 whole entry, looked up): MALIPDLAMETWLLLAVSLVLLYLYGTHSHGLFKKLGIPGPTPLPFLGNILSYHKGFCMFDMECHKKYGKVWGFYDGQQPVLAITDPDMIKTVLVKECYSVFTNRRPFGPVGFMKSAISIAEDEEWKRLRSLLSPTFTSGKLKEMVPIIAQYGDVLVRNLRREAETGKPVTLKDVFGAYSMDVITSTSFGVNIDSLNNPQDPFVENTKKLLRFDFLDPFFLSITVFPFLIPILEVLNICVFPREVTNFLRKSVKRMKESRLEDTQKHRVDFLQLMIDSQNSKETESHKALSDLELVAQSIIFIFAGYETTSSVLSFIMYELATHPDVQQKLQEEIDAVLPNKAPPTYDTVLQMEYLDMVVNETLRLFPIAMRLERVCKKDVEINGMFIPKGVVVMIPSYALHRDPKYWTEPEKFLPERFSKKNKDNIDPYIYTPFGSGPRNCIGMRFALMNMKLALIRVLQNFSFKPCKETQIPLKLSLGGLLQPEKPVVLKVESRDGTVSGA
Voltage-gated inwardly rectifying potassium channel KCNH2 (Homo sapiens), sequence (Q12809 whole entry, looked up): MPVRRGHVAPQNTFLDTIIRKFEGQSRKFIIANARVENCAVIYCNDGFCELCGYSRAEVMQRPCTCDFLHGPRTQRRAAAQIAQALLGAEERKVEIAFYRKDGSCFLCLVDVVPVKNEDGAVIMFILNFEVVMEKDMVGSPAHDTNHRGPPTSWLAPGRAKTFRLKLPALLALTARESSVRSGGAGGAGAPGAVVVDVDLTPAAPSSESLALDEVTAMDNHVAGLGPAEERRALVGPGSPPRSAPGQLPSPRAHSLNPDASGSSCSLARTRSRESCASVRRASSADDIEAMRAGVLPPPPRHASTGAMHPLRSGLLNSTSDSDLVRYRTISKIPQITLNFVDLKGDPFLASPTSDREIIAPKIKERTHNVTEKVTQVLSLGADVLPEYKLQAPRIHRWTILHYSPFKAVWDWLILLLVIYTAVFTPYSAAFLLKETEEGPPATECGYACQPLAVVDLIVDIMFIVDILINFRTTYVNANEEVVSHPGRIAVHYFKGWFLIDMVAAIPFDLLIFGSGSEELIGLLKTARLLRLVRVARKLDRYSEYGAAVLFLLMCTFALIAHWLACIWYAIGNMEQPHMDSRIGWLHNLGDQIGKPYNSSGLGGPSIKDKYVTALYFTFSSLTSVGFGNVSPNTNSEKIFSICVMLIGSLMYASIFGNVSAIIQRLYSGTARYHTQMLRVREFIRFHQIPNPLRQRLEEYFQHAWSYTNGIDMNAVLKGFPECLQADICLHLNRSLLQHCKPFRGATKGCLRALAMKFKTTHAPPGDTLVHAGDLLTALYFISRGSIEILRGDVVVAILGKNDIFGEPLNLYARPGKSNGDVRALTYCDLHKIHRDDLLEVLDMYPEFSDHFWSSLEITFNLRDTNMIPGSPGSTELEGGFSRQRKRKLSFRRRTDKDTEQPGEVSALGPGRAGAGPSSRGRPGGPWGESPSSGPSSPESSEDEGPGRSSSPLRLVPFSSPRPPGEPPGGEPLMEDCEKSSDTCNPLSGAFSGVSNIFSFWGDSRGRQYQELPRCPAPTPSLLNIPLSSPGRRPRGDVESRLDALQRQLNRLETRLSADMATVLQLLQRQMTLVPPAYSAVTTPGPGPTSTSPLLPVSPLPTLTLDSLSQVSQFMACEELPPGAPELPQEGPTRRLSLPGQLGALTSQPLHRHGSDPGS
Cytochrome P450 2C19 (Homo sapiens), sequence (P33261 whole entry, looked up): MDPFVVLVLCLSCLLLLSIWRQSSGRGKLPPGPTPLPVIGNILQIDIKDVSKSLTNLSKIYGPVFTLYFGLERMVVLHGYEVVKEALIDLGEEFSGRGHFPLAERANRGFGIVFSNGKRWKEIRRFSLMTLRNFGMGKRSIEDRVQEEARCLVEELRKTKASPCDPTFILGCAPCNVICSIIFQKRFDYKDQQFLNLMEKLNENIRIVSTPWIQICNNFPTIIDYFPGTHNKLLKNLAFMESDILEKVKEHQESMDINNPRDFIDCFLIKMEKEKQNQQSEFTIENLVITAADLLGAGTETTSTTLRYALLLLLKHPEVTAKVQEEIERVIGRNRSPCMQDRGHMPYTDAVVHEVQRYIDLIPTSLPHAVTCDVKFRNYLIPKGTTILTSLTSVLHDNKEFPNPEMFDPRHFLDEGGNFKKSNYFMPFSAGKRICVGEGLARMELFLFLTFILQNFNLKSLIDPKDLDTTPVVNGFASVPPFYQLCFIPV
Thyrotropin-releasing hormone receptor (Homo sapiens), sequence (P34981 whole entry, looked up): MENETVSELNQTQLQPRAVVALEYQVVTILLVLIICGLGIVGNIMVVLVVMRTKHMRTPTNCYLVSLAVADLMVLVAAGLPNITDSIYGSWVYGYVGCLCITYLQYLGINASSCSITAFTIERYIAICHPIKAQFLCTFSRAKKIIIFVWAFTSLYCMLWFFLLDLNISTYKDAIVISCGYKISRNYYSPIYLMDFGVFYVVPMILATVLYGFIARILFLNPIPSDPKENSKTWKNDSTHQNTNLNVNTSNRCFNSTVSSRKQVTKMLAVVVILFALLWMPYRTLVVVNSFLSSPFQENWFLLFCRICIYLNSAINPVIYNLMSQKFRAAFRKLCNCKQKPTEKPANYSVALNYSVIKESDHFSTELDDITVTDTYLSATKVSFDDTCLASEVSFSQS
Cytochrome P450 2C9 (Homo sapiens), sequence (P11712 whole entry, looked up): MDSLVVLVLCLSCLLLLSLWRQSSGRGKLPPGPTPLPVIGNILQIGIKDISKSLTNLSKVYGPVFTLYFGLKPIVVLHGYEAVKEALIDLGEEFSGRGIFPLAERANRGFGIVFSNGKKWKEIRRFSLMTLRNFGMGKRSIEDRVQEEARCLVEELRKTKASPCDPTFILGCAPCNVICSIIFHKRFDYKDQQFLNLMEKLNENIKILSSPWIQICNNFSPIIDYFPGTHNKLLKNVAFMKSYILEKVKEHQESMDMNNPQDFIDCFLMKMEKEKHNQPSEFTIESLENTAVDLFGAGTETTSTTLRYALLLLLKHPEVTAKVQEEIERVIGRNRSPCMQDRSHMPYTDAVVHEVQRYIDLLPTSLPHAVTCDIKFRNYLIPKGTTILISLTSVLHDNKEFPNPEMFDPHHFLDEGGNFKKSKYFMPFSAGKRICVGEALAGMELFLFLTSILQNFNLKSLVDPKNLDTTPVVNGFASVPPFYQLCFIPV

Regarding `CCCCOC(=O)c1ccccc1C(=O)OCc1ccccc1`, the Potency result in experiment [1], in experiment [3], in experiment [4], in [5], in experiment [6] and in experiment [8] was “inactive” each time. Further, the Potency result in [9], in experiment [10] and in experiment [15] was “inactive” in each case. For the same compound, the Potency result in experiment [2] was “inactive and 48.6 µM (active)”; in [7], “inactive and 21.7 µM (active)”; in [11], “inactive and 71 µM (active)”; in experiment [12], 1.78 µM (active) and 1.12 µM (active); in [13], 8.92 µM (active) and 10 µM (active); in [14], 15.9 µM (active) and 12.7 µM (active).
Regarding `Brc1ccc(Oc2ccccc2)cc1`, the Potency result in experiment [1], in experiment [2], in experiment [3], in experiment [4], in experiment [5] and in [6] was “inactive” in each case. The Potency entry in [7], in experiment [8], in experiment [9], in experiment [10], in [11] and in [16] was “inactive” each time. The Potency result in [15] is “inactive”. Also, the Potency was 81.7 µM (active) and 31.7 µM (active) in [12]; 25.2 µM (active) in [14].
On to `CO/C=C(/C(=O)OC)c1ccccc1COc1cccc(C(F)(F)F)n1`, for which the Potency result in experiment [1], in experiment [3], in experiment [5], in [8], in experiment [9] and in [10] was “inactive” in each case. Besides, the Potency entry in experiment [17] and in experiment [15] was “inactive” throughout. Moreover, the Potency in [2] is 1.93 µM (active); in experiment [4], 0.385 µM (active); in experiment [7], 34.3 µM (active); in experiment [11] it was 39.9 µM (active); in experiment [12], 0.709 µM (active); in [13], 39.9 µM (active). Besides, the Potency in [14] is 35.5 µM (active).
`O=Cc1ccc2c(c1)OCO2`: the Potency entry in experiment [1], in experiment [2], in [3], in experiment [4], in experiment [5] and in experiment [6] was “inactive” each time. For the same compound, the Potency entry in experiment [8], in [9], in experiment [10], in [17], in [11] and in experiment [12] was “inactive” each time. Also, the Potency entry in [16] and in experiment [15] was “inactive” in each case. Further, the Potency in experiment [14] was 31.3 µM (active).
With `Cc1ccc(N)cc1C`, the Potency entry in [1], in experiment [2], in [3], in experiment [4], in experiment [5] and in [6] was “inactive” in each case. Moreover, the Potency result in experiment [8], in [9] and in experiment [10] was “inactive” each time. The Potency in experiment [7] is 49 µM (active); in experiment [11], 5.07 µM (active); in [12], 28.5 µM (active); in experiment [14], 4.52 µM (active).
Take `CN(N=O)c1ccc([N+](=O)[O-])cc1`: the Potency entry in experiment [1], in experiment [2], in [3], in experiment [4], in experiment [5] and in experiment [6] was “inactive” each time. Moreover, the Potency entry in experiment [7], in experiment [9], in experiment [17], in experiment [16] and in experiment [15] was “inactive” throughout. For the same compound, the Potency in experiment [8] was 63.3 µM (active); in experiment [12], 35.6 µM (active); in experiment [14] it was 6.33 µM (active).
As to `O=S1(=O)OC(c2cc(Br)c(O)c(Br)c2)(c2cc(Br)c(O)c(Br)c2)c2ccccc21`, the Potency entry in [1], in experiment [3], in [5], in experiment [7], in experiment [8] and in experiment [9] was “inactive” throughout. Moreover, the Potency entry in experiment [10] was “inactive”. The Potency in experiment [2] was 12.5 µM (active); in experiment [4] it was 25 µM (active); in experiment [6], 25 µM (active); in [11] it was 58 µM (active); in experiment [12] it was 73 µM (active); in experiment [13], 16.3 µM (active). In addition, in experiment [14], the Potency was 32.6 µM (active).
